Measurements as given in PubChem BioAssay (NCATS).
Results filed as inconclusive are left out. The source made the active and inactive calls. Unless noted, calls follow the shape of the dose curve; as a rule, active = well fitted curve in the direction sought with a large enough effect; inconclusive = small, poorly fitted or top-dose-only effect, or another doubt; inactive = no such curve, though single readings can be large; an effect the other way counts as inactive or inconclusive.

Experiments:
[1] = qHTS for inhibitors of adenylyl cyclases using a fission yeast platform: a pilot screen against the NCATS LOPAC library (AID 1347410)
How it was run: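 Inhibition of GNAS-stimulated AC9 activity in S. pombe was inferred from derepression of a PKA-repressed fbp1-GFP reporter, measured as cytometric fluorescence after 18 h at 30C with compounds at up to 57 µM.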

[2] = qHTS to identify inhibitors of the type 1 interferon - major histocompatibility complex class I in skeletal muscle: primary screen against the NCATS Mechanism Interrogation Plate v5.0 (MIPE) Libary (AID 1347411); also: nearly all actives have a fitted effect of over 65% in size
How it was run: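 Luminescence from CRISPR HiBit-tagged endogenous HLA-B in human myoblasts reported MHC class I level after 24 h of IFN-beta (4 ng/ml) plus compound. Compounds ran as 11-point 1:3 series, top 46 uM final.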

[3] = target: Protein phosphatase 1D (Homo sapiens) (UniProt O15297); test: RapidFire Mass Spectrometry qHTS Assay for Modulators of WT P53-Induced Phosphatase 1 (WIP1) (AID 1347424); also: series mostly up to about 63 µM
Chain of Protein phosphatase 1D (Homo sapiens) (O15297 whole entry, looked up): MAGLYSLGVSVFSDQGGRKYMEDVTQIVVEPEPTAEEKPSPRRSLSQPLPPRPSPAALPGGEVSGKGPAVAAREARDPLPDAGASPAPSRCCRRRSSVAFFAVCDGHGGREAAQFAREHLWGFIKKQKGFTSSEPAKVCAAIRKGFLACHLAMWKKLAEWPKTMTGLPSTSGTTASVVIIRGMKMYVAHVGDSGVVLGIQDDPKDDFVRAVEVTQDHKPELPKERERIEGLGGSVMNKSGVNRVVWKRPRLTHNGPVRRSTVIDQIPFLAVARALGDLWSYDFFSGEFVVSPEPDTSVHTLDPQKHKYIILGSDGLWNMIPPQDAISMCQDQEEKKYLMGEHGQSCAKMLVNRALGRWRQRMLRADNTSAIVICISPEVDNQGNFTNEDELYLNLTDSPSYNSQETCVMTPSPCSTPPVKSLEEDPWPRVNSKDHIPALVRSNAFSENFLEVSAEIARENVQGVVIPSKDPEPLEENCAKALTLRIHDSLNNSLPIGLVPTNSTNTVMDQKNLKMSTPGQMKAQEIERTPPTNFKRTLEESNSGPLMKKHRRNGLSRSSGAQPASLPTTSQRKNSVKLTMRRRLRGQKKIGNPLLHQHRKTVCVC
How it was run: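 RapidFire MS readout of dephosphorylated VEPPL-S-QETFS product, with 1 uM isotope-labelled peptide standard. Reaction: 10 nM WIP1, 2 uM phosphopeptide substrate, 5 min, room temperature, after 1 h compound preincubation; stopped with 0.5% formic acid.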

[4] = target: Protein phosphatase 1D (Homo sapiens) (UniProt O15297); test: Rhodamine-PBP qHTS Assay for Modulators of WT P53-Induced Phosphatase 1 (WIP1) (AID 1347425)
How it was run: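 Steps: enzyme with Rh-PBP sensor and compounds, room-temperature incubation of 1 hr, baseline read, addition of VEPPL-pS-QETFS (10 uM final), kinetic fluorescence reads at 525/598 nm. Activity equals final minus baseline signal.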

[5] = Validation qHTS assay for inhibitors of Activation Induced Cytidine Deaminase (AID): UDG Counterscreen signal (AID 1347427)
How it was run: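 Fluorescence at 560 nm excitation, 665 nm emission reports UDG signal after 250 mM NaOH (2x) addition and 30 min. Enzymes (AID 1 uM, UDG 2 U/mL, at 4/3x) preincubated 10 min with compound, then 4 h with 4x 250 nM DJC20/DJC23 substrate at room temperature.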

[6] = target: Single-stranded DNA cytosine deaminase (Homo sapiens) (UniProt Q9GZX7); test: Validation qHTS assay for inhibitors of Activation Induced Cytidine Deaminase (AID): AID signal (AID 1347429)
Chain of Single-stranded DNA cytosine deaminase (Homo sapiens) (Q9GZX7 whole entry, looked up): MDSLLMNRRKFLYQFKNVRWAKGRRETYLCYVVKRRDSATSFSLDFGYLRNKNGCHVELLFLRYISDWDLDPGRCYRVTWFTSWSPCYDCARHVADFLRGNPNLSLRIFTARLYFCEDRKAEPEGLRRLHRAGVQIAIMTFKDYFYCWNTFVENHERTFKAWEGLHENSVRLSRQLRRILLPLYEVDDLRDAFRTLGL
How it was run: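 Compounds (final up to 114 uM) preincubated with AID plus UDG; 250 nM DJC20/DJC23 substrate mix (4x stock) added, 4 hr at room temperature, then NaOH, 30 min. Read 1 fluorescence at 540 nm excitation, 590 nm emission.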

[7] = Primary qHTS for inhibitors of SARS-S pseudo-typed particle cell entry (AID 1479145; calls by dose curve; also: nearly all actives have a fitted effect of over 45% in size)
[8] = Primary qHTS for Huh7 cytotoxicity: counterscreen for inhibitors of MERS-S pseudotyped particle cell entry (AID 1479147; calls by dose curve)
[9] = Primary qHTS for inhibitors of MERS-S pseudo-typed particle cell entry (AID 1479149; calls by dose curve; also: nearly all actives have a fitted effect of over 60% in size)
[10] = Primary qHTS for Vero E6 cytotoxicity: counterscreen for inhibitors of SARS-S pseudo-typed particle cell entry (AID 1479150; calls by dose curve)
[11] = Primary qHTS for inhibitors of La Crosse Virus (LACV) - induced cell death in SH-SY5Y cells (AID 1508616);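 also: top concentration of the series differs between compounds; higher means more rescue of cells from virus-induced death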
How it was run: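 Rescue of virus-induced death was read as ATPLite luminescence after 6 days at 37C, scaled between DMSO wells with LACV and without virus. Cells were SH-SY5Y, 6000/well, infected at 0.01 MOI after compound addition.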

[12] = target: Calcium and integrin-binding protein 1 (Homo sapiens) (UniProt Q99828); test: Validation qHTS for Identification of Calcium Integrin Binding protein 1 (CIB1) Competitor (AID 1508618)
Chain of Calcium and integrin-binding protein 1 (Homo sapiens) (Q99828 whole entry, looked up): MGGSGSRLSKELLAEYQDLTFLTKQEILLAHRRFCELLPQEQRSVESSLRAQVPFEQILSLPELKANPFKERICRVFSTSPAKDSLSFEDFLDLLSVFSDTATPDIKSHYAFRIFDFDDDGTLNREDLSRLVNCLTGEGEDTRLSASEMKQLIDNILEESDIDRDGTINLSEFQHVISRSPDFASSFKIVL
How it was run: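 In this qHTS validation, the LOPAC set (up to 114 uM) was tested for blocking CIB1 binding to a fluorescein-tagged alphaIIb peptide, with FP detection at 480/540 nm.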

[13] = target: Calcium and integrin-binding protein 1 (Homo sapiens) (UniProt Q99828); test: Primary qHTS for Identification of Calcium Integrin Binding Protein 1 (CIB1) Competitor (AID 1508620);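 also: GST tagged CIB1 binding a fluorescein labelled alphaIIb integrin peptide tracer; top concentration of the series differs between compounds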
How it was run: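 Fluorescence polarization competition: GST-tagged CIB1 (1 uM final) preincubated with compound 15 min at room temperature, then FITC-labelled alphaIIb peptide (100 nM final) added. After 15 min at room temperature, polarization read at Ex 480/Em 540.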

[14] = qHTS to identify inhibitors of the type 1 interferon - major histocompatibility complex class I in skeletal muscle: primary screen against the NCATS Pharmaceutical Collection (AID 1347407);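 also: luminescence of HiBiT knocked into endogenous HLA-B as interferon-induced MHC class I level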
How it was run: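 A qHTS format is used: 8-point, 1:5 compound series with 46 uM top final concentration, applied alongside 4 ng/ml IFN-beta to HLA-B*08:01-HiBiT knock-in myoblasts. Luminescence is measured after 24 h treatment.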

[15] = Counterscreen qHTS for small molecule stabilizers of the endoplasmic reticulum resident proteome: GLuc-NoTag assay (AID 1508627); also: series mostly up to about 76 µM
How it was run: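 Counterscreen line: SH-SY5Y-GLuc-NoTag. Seed, 5 h; compound, 19 h; thapsigargin 100 nM, 4 h; 37C/5% CO2. Readout: secreted GLuc luminescence, coelenterazine 0.07x final, no lysis.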

[16] = Confirmatory qHTS for small molecule stabilizers of the endoplasmic reticulum resident proteome: Secreted ER Calcium Modulated Protein (SERCaMP) assay (AID 1508628); also: potency is read from the fitted curve at half-maximal effect; nearly all actives have a fitted effect of over 40% in size
How it was run: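 Reporter secretion upon ER calcium depletion (100 nM thapsigargin, 4 h, 37C) is measured as medium luminescence with coelenterazine, after 16 h compound pretreatment of SH-SY5Y-GLuc-SERCaMP cells; primary at three concentrations up to 38.3 uM, follow-up at 11 (up to 76.6 uM).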

Measured: Potency

CC(NC(C)(C)C)C(=O)c1cccc(Cl)c1 (centres undefined)
inactive: [1] | [2] | [3] | [4] | [5] | [6] | [7] | [8] | [9] | [10] | [11] | [12] | [13]

COc1cccc([C@@]2(O)CCCC[C@@H]2CN(C)C)c1
inactive: [14] | [3] | [13]

CNC(C)(C)Cc1ccccc1
inactive: [14] | [3] | [7] | [8] | [9] | [10] | [11] | [13]

C[C@H]1[C@@H]2Cc3ccc(O)cc3[C@@]1(C)CCN2C
inactive: [3] | [4] | [11] | [13] | [15]
active: [16] 22.4 µM

CC(C)c1cccc(C(C)C)c1O
inactive: [1] | [2] | [3] | [5] | [6] | [7] | [8] | [9] | [10] | [11] | [12] | [13]

C[C@]12CCC(=O)C=C1CC[C@@H]1[C@@H]2CC[C@@]2(C)[C@H]1CC[C@]2(C)O
inactive: [3] | [4] | [11] | [13]

CCN[C@@H](C)Cc1ccccc1
inactive: [3] | [4] | [13]

CC(C)(C)c1ccc(O)cc1
inactive: [3] | [4] | [7] | [9]

NCCc1ccc(O)cc1
inactive: [1] | [3] | [5] | [6] | [12] | [13]

C[C@]12CC[C@H]3[C@@H](CC[C@@]45O[C@H]4C(O)=C(C#N)C[C@]35C)[C@H]1CC[C@H]2O
inactive: [3] | [4] | [8] | [10] | [11] | [13]

C[C@]12CCC(=O)C=C1CC[C@@H]1[C@@H]2CC[C@]2(C)C(=O)CC[C@@H]12
inactive: [3] | [4] | [7] | [8] | [9] | [10] | [13]

CCc1cc2c(s1)-n1c(C)nnc1CN=C2c1ccccc1Cl
inactive: [3] | [7] | [8] | [9] | [10] | [13]

O=C(O)c1ccc(=O)[nH]c1
inactive: [3] | [4] | [13]

O=C1CN=C(c2ccccc2)c2cc([N+](=O)[O-])ccc2N1
inactive: [3] | [4] | [13]
